Test results reported in PubChem BioAssay (NCI).
Values joined by “and” are separate entries in the source; they are usually repeats but may differ in a detail not shown here. Equal values may be shown once. About 83,000 compounds went through this panel and 20% of them were active in at least one assay; those are over-represented in the sample as a whole.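 The endpoint reported here, percent growth, reads 100 for growth as untreated, 0 for no net growth and -100 for all cells dead.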 A number with no mark means an inactive call. Active and inactive are the calls of the source. Rule for the calls: active = growth percent below 10; inactive = the rest.

These compounds were tested on MDA-MB-468 breast (assay: NCI-60 one-dose screen, 48 h (100 = growth as untreated, 0 = no growth, -100 = all killed)). Settings: 10 µM unless noted.
Compound COc1ccc2occ(C3=C(c4c[nH]c5ccccc45)C(=O)N(O)C3=O)c2c1 has a growth of 95.1%.
For Cc1cc2nc3[nH]c4ccccc4c3nc2cc1C, the growth was 97.5%.
Compound C=CCn1c(SCC(=O)Nc2ccc(C(=O)/C=C/c3cc(OC)c(OC)c(OC)c3)cc2)nnc1-c1cc(-c2ccc(S(C)(=O)=O)cc2)nc2ccccc12 has a growth of 88.8%.
Compound COc1ccccc1NC(=O)N=Nc1c(O)[nH]c2ccccc12 has a growth of 86.1%.
N#CC1=C(N2CCOCC2)NC2c3ccccc3Sc3ccccc3N2C1=N (stereo not given) was tested, and the growth was 99.9%.
CC(=O)Nc1ccc2c(c1)Cc1cc(F)ccc1-2 was tested, and the growth was 101%.
COc1cccc(/C=N/Nc2nc3ccccc3s2)c1OC gave a growth of 80.3%.
In the case of CC1(C)CC[C@]2(C(=O)NCCCCCCN(CCCN)CCCN)CC[C@]3(C)C(=CC[C@@H]4[C@@]5(C)CC[C@H](O)C(C)(C)[C@@H]5CC[C@]43C)[C@@H]2C1, the growth is reported as 98.6%.
N#CC1C=Cc2c(ccc3ccccc23)N1C(=O)c1ccccc1 (stereo not given) was tested, and the growth was -10.5% (active).
Compound C=CCn1c(SCC(=O)Nc2ccc(C(=O)/C=C/c3ccc(Br)cc3)cc2)nnc1-c1c[nH]c2ccccc12 has a growth of 85.8%.
With O=C(Nc1ccc(-c2nc(-c3cccc(OCCN4CCOCC4)c3)c(-c3ccnc(Br)c3)[nH]2)cc1)c1ccccc1 the growth was -6.35% (active).
O=C(c1ccccc1)c1c(/C=C/c2ccc(Cl)cc2)nc2ccccc2c1/C=C/c1cccs1 was tested, and the growth was 94.3%.
For COc1cc(-c2nc(SCCC(C)C)nc(Nc3ccccc3Cl)c2C#N)cc(OC)c1OC, the growth was 108%.
Clc1ccc2c(OCCCN3CCOCC3)c3oc4ccccc4c3nc2c1 was tested, and the growth was 21.1%.
Work on C=C1CC[C@@H]2[C@@](C)(CCC[C@]2(C)C(=O)O)[C@@H]1CC[C@H](CO)CCO yielded a growth of 108%.
Compound CCN(CC)S(=O)(=O)c1ccc(OC)c(NC(=O)c2[nH]c(C)c3c2CCCCC3=O)c1 has a growth of 10.7%.
With COc1ccc(/C(C#N)=C/c2nc3c(N4CCOCC4)nc(Cl)nc3n2C)cc1OC the growth was -20.9% (active).
In the case of O=S(=O)(Nc1ccc(Br)c(Cl)c1)c1ccc(-c2cnc(C3CC3)o2)cc1, the growth is reported as -23.9% (active).
For N#C/C(=C\c1ccc(Cl)cc1)n1nnc2cc(F)c(F)cc21, the growth was 3.5% (active).
C=C1CCC2C3(C)COC(c4ccc(SC)cc4)OC3CCC2(C)C1C/C=C1/C(=O)OCC1O (stereo not given) gave a growth of 77.4%.
Nc1ccc(/C=N/Nc2ccnc3c(N)cccc23)c2cccnc12 was tested, and the growth was -38.4% (active).
For O=C(NCO)c1ccccc1, the growth was 110%.
For N=C(N)N1CCc2ccccc2C1, the growth was 41% and 107%.
[Cl][Ru].c1ccc(-c2cccc(-c3ccccn3)n2)nc1.c1ccc(-c2ccnc3c2ccc2c(-c4ccccc4)ccnc23)cc1 was tested, and the growth was -21.4% (active).
Cc1ccc(-c2nc3c(c(-c4ccccc4)nn3-c3ccccc3)c(-c3ccc(O)cc3)c2C#N)cc1 showed a growth of 52.7%.
In the case of C#Cc1nc(C2=C(C)C(O)CC2)cs1 (stereo not given), the growth is reported as -91.7% (active).
Compound OC(c1cccc(OCc2ccccc2)c1)c1nnc(-c2ccccc2)o1 (stereo not given) has a growth of 64.8%.
Work on CC1NC(=S)NC(=O)/C1=C/c1cc(=O)oc2c1ccc1ccccc12 (stereo not given) yielded a growth of 103%.
In the case of CCCCCCCC/C=C\CCCCCCCCOc1ccccc1CCOP(=O)(O)OCC[N+](C)(C)C, the growth is reported as 61.9%.
Compound Cn1ncc2c(C(=O)c3ccc(F)cc3)nc(C(C)(C)C)nc21 has a growth of 93.5%.
COc1cnc2c(c1)C(=O)c1c-2n(CCCNC(C)C)c(=O)c2cc(Cl)ccc12 was tested, and the growth was 17.7%.
CCOC(=O)CSc1nc(-c2cc(OC)ccc2OC)cc(-c2ccc(OC)cc2)c1C#N was tested, and the growth was 92.7%.
CCN1CCN(c2ccc(Nc3cc(-c4cccnc4Nc4c(Cl)c(OC)cc(OC)c4Cl)ncn3)cc2)CC1 gave a growth of 89.6%.
For CC(C)(C)c1ccc([I+]c2ccc(C(C)(C)C)cc2)cc1, the growth was -26% (active).
Compound C[C@@H]1[C@H]2[C@H](C=C3[C@@H]4CC[C@H]5Cc6nc7c(nc6C[C@]5(C)[C@H]4C[C@@H](O)[C@@]32C)C[C@@H]2CC[C@H]3C4=C[C@@H]5O[C@@]6(CC[C@](C)(CO)O6)[C@@H](C)[C@@]5(O)[C@@]4(C)[C@H](O)C[C@@H]3[C@@]2(C)C7)O[C@]12CCC(C)(C)O2 has a growth of 11.8%.
With CCCCCCCC(=O)SCC/C=C/[C@@H]1CC(=O)NCc2cccc(n2)C2=N[C@@](C)(CS2)C(=O)N[C@@H](C(C)C)C(=O)N1 the growth was -10.5% (active).
In the case of COc1ccc2nc3ccccc3c(NCc3ccc(F)cc3)c2c1, the growth is reported as -23.9% (active).
With Cc1ccc(S(=O)(=O)N/N=C\c2cc(Cl)ccc2O)cc1 the growth was 68.4%.
Compound CC(C)C(C)(C)C(=O)C(C)(C)C(C)(C)C has a growth of 90.1%.
In the case of NC(=O)c1cc(-c2ccc3ncnc(N4CCc5cc(F)c(Cl)cc54)c3c2)cnc1N, the growth is reported as -35.3% (active).
